# Experimental data taken from the supplement of paper PMC10849652.
# Of roughly 8,800 targets only a part is listed; those with a hit were picked by preference. About 0.5% of all pairs of compound and target were hits. Unmarked numbers belong to inactive results.
# What was measured:
# Experiment in all cases: log2 fold change, soluble protein after heating vs DMSO (PISA); higher = thermal stabilisation; K562 lysate, 10 uM; active = over 0.2 and 3.5 SD of the protein, either way, in both replicates (recomputed)
# lapatinib = compound: CS(=O)(=O)CCNCc1ccc(-c2ccc3ncnc(Nc4ccc(OCc5cccc(F)c5)c(Cl)c4)c3c2)o1 [lapatinib]
# Summary of the method: (§1)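 Log-two fold change in thermal stability relative to solvent controls is reported from duplicates. For each sample, crude K562 extract from dounce-homogenised pellets in PBS pH 7.4 with 1 mM MgCl2, at 1 mg/mL protein, was treated with 10 μM compound for 30 min. Aliquots heated for 3 min across 48°C-58°C were pooled, brought to 0.5% NP-40 at 4°C and cleared at 21,000xg for 90 min. The supernatant was quantified by TMTpro 16plex LC-MS/MS with channel sums equalised.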
# pictilisib = compound: CS(=O)(=O)N1CCN(Cc2cc3nc(-c4cccc5[nH]ncc45)nc(N4CCOCC4)c3s2)CC1 [pictilisib]
# Summary of the method: as §1
# crizotinib = compound: C[C@@H](Oc1cc(-c2cnn(C3CCNCC3)c2)cnc1N)c1c(Cl)ccc(F)c1Cl [crizotinib]
# Summary of the method: as §1
# [1] = compound: C[C@H](C1=CC=C(C=C1)C(=O)NC2=C3C=CNC3=NC=C2)N
# Summary of the method: as §1
# duvelisib = compound: C[C@H](Nc1ncnc2nc[nH]c12)c1cc2cccc(Cl)c2c(=O)n1-c1ccccc1 [duvelisib]
# Summary of the method: as §1
# gandotinib = compound: Cc1cc(Nc2cc(CN3CCOCC3)c3nc(C)c(Cc4ccc(Cl)cc4F)n3n2)n[nH]1 [gandotinib]
# Summary of the method: as §1
# tozasertib = compound: Cc1cc(Nc2cc(N3CCN(C)CC3)nc(Sc3ccc(NC(=O)C4CC4)cc3)n2)n[nH]1 [tozasertib]
# Summary of the method: as §1
# doramapimod = compound: Cc1ccc(-n2nc(C(C)(C)C)cc2NC(=O)Nc2ccc(OCCN3CCOCC3)c3ccccc23)cc1 [doramapimod]
# Summary of the method: as §1
# bafetinib = compound: Cc1ccc(NC(=O)c2ccc(CN3CC[C@H](N(C)C)C3)c(C(F)(F)F)c2)cc1Nc1nccc(-c2cncnc2)n1 [bafetinib]
# Summary of the method: as §1
# [2] = compound: Cc1cccc(CC(=O)N2CCc3c2ccc(-c2cn(C)c4ncnc(N)c24)c3F)n1
# Summary of the method: as §1
# Sequence of UniProt Q9H2H8 (Q9H2H8 whole entry, looked up): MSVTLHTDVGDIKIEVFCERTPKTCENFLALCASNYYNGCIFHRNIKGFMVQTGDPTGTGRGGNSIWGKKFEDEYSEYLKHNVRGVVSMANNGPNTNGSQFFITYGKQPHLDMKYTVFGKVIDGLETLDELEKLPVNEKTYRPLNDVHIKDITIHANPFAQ
# Sequence of UniProt Q8TCG2 (Q8TCG2 whole entry, looked up): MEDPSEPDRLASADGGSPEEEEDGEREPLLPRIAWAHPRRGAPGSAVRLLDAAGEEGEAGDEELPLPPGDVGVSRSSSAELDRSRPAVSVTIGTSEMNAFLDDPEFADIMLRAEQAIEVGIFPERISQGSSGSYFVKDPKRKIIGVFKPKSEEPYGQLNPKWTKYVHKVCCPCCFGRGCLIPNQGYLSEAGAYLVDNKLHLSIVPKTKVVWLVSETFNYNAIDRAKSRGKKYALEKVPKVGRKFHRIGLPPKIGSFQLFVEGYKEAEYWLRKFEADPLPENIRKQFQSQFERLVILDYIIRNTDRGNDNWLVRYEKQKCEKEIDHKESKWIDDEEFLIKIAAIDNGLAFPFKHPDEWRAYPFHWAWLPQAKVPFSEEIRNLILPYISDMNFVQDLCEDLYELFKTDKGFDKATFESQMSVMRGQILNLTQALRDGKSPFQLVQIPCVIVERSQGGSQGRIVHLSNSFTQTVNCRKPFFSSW
# Sequence of UniProt Q6EEV4 (Q6EEV4 whole entry, looked up): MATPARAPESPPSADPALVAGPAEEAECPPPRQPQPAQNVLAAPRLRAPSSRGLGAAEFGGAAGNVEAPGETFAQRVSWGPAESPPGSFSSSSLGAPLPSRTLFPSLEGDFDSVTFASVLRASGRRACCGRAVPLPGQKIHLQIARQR
# Sequence of UniProt P14314 (P14314 whole entry, looked up): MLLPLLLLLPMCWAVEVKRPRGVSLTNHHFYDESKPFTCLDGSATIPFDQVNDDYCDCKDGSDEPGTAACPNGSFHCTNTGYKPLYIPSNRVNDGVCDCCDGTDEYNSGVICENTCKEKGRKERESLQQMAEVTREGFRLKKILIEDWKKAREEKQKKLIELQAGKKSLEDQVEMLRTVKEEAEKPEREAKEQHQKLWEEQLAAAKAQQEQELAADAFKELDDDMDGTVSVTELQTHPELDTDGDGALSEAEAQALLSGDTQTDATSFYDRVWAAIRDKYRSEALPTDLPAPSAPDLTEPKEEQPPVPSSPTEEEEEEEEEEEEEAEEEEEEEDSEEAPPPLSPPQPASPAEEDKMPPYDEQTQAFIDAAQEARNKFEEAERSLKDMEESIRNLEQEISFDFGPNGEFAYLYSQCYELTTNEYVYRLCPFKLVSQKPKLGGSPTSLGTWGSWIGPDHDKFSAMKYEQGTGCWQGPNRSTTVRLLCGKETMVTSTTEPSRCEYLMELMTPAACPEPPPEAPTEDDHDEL
# Sequence of UniProt P07737 (P07737 whole entry, looked up): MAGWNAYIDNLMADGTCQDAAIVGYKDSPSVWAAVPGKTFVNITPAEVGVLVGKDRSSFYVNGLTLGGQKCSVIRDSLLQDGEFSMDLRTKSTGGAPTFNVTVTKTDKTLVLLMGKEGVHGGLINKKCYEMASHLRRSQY
# Sequence of UniProt P53609 (P53609 whole entry, looked up): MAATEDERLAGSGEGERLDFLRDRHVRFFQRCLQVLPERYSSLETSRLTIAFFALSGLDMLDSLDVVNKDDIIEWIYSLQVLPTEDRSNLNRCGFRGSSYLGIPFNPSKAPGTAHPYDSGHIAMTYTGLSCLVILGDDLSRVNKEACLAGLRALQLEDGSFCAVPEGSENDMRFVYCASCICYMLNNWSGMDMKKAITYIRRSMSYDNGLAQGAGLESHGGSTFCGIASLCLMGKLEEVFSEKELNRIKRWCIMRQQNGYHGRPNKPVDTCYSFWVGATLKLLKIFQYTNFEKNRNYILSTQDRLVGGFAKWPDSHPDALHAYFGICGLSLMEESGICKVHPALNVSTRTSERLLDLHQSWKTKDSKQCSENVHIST
# Sequence of UniProt Q9ULR3 (Q9ULR3 whole entry, looked up): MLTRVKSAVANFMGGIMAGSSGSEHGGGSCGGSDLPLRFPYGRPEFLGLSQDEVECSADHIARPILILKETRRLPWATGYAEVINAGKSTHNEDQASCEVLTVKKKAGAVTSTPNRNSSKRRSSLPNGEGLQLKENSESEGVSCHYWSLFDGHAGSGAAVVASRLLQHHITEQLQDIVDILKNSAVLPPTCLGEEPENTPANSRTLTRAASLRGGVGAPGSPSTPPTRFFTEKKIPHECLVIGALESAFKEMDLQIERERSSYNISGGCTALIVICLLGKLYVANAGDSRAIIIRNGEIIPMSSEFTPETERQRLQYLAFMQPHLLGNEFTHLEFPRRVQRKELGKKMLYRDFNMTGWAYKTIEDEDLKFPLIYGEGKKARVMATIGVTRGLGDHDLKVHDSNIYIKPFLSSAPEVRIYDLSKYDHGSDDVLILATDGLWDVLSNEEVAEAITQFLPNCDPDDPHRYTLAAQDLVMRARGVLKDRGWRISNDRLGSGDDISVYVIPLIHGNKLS
# Sequence of UniProt Q8NEB9 (Q8NEB9 whole entry, looked up): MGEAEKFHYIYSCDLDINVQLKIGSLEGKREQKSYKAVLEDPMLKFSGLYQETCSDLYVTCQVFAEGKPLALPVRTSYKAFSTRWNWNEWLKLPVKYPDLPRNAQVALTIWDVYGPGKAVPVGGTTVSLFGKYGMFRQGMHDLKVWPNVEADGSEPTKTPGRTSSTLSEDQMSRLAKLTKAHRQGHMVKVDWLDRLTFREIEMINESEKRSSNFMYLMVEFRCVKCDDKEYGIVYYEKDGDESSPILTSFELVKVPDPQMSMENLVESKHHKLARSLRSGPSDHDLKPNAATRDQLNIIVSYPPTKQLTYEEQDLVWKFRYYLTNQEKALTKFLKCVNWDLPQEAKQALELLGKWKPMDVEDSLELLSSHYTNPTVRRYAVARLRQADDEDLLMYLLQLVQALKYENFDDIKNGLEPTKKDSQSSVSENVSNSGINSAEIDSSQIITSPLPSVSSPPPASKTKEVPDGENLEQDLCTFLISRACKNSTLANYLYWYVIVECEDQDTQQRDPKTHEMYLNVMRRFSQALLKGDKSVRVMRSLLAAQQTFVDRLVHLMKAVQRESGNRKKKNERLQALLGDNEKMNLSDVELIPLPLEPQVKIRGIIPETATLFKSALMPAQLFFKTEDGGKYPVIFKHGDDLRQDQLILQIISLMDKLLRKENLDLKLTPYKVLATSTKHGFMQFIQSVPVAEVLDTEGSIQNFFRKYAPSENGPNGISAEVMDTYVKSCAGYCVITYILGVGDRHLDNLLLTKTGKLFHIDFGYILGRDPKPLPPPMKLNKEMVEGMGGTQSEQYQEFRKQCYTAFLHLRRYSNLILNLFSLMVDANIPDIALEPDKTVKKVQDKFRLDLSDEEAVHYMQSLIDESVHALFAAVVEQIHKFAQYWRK
# Sequence of UniProt O00541 (O00541 whole entry, looked up): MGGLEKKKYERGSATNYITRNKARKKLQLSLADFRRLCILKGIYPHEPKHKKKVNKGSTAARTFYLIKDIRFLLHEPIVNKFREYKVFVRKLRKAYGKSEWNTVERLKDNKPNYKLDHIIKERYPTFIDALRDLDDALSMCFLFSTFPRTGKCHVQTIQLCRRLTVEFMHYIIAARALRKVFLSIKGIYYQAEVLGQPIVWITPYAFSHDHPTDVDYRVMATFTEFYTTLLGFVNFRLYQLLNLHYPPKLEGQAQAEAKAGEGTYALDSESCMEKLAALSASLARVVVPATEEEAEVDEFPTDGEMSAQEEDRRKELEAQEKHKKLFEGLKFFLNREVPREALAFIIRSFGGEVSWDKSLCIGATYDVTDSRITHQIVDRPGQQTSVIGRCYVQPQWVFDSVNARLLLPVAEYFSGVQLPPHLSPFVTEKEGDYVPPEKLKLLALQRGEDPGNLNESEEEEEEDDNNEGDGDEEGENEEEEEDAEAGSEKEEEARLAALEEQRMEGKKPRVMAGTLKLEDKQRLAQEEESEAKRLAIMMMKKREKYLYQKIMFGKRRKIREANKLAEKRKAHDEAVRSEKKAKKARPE
# Sequence of UniProt Q13442 (Q13442 whole entry, looked up): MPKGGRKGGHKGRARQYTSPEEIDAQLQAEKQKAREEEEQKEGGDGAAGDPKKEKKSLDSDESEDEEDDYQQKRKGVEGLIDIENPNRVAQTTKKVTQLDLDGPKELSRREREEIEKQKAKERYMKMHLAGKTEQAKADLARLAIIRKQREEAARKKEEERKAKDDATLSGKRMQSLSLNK
# Sequence of UniProt Q16877 (Q16877 whole entry, looked up): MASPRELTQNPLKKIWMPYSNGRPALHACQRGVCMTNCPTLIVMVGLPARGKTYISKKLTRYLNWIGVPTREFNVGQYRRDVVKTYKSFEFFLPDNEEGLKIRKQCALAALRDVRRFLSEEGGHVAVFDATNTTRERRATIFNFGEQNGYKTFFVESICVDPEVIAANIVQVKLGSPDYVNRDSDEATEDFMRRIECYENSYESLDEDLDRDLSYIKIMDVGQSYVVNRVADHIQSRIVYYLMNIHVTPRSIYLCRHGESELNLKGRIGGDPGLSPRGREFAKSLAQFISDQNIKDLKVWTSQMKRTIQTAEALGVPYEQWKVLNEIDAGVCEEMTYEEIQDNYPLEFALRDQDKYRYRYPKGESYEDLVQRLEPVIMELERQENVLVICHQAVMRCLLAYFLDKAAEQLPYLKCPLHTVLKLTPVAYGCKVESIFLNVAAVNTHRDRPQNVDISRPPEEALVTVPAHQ
# Sequence of UniProt Q9BUL8 (Q9BUL8 whole entry, looked up): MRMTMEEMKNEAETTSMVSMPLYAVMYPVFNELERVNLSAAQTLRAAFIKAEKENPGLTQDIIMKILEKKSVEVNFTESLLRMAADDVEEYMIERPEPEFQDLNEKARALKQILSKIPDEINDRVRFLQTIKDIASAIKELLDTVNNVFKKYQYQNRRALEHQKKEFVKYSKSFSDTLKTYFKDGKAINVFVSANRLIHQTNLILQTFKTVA
# Sequence of UniProt Q9NXJ5 (Q9NXJ5 whole entry, looked up): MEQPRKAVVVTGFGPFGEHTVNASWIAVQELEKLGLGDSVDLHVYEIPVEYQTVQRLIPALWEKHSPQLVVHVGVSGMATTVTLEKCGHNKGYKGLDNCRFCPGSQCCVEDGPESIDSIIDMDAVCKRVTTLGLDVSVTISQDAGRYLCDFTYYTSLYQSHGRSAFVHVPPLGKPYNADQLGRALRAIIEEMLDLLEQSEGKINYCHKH
Target,log2 fold change (lapatinib),log2 fold change (pictilisib),log2 fold change (crizotinib),log2 fold change [1],log2 fold change (duvelisib),log2 fold change (gandotinib),log2 fold change (tozasertib),log2 fold change (doramapimod),log2 fold change (bafetinib),log2 fold change [2]
PFN1 (UniProt P07737),0.01,-0.003,0.016,-0.006,0.009,0.007,-0.004,0.007,0,0.007
PDCD10 (UniProt Q9BUL8),-0.016,-0.014,-0.005,-0.254 (active),-0.007,0.112,0.023,-0.013,-0.033,0.031
PLEKHA5 isoform 6 (UniProt Q9HAU0),0.003,-0.054,0.006,-0.033,-0.032,0.093,0.002,-0.028,-0.061,0.002
PFKFB4 (UniProt Q16877),-0.008,-0.061,-0.034,-0.027,0.011,-0.044,-0.012,0.009,-0.003,0.039
PDCD6IP (UniProt Q8WUM4),-0.006,-0.032,-0.103,-0.106,0.004,-0.012,0.033,0.034,-0.053,0.012
PGGT1B (UniProt P53609),0.013,-0.012,0.01,0.013,-0.019,-0.158,0.083,0.047,0.076,-0.074
PES1 (UniProt O00541),0.006,0.005,-0.001,-0.027,0.01,-0.025,0.004,-0.021,-0.014,0.064
PRPF38A (UniProt Q8NAV1),-0.001,0.039,-0.248,-0.399 (active),0.03,0.024,-0.034,0.012,-0.055,0.121
PIK3C3 (UniProt Q8NEB9),-0.066,0.041,-0.009,-0.137,0.107,0.272 (active),-0.042,-0.005,-0.013,0.133
PRKAR2A (UniProt P13861),0.036,-0.094,0.013,0.006,-0.025,-0.232 (active),0.015,0.036,-0.026,0.031
PDIA4 (UniProt P13667),-0.018,0.006,0.09,0.029,-0.011,-0.026,0,-0.057,0.014,-0.045
POC5 (UniProt Q8NA72),-0.133,-0.12,0.02,0.022,-0.041,0.107,-0.086,-0.023,0.051,0.031
PRKCSH isoform 2 (UniProt P14314),0.132,0.072,-0.016,-0.622 (active),0.174,0.293,0.092,0.136,0.055,0.24
POLB (UniProt P06746),0.017,0.075,-0.003,0.011,0.018,-0.041,-0.015,-0.003,-0.024,-0.009
POLR2M (UniProt Q6EEV4),0.047,-0.07,-0.064,0.026,-0.049,-0.154,0.055,-0.041,-0.116,0.046
PGPEP1 (UniProt Q9NXJ5),0.023,-0.013,0.011,-0.025,0.057,-0.029,0.03,0.045,-0.013,-0.019
PTPN2 (UniProt P17706),-0.016,-0.01,-0.074,-0.084,-0.042,-0.013,-0.037,-0.012,-0.077,0.071
POLD3 (UniProt Q15054),0.03,-0.046,-0.056,0.022,-0.033,-0.079,0.021,0.001,-0.031,-0.038
PYURF (UniProt Q96I23),0.036,-0.066,0.016,0.01,0.087,-0.015,-0.048,0.011,0.091,0.015
PWP1 (UniProt Q13610),0.041,-0.001,0.003,0.488 (active),0.055,-0.052,0,-0.125,0.032,-0.084
PRIM1 (UniProt P49642),-0.02,0.023,-0.064,0.024,0.004,-0.099,0.027,-0.022,-0.077,0.007
PIP4P2 (UniProt Q8N4L2),0.021,-0.019,0.021,0.053,0.027,-0.021,0.061,0.033,-0.09,-0.009
PPIL3 (UniProt Q9H2H8),0.05,-0.062,0.079,-0.115,-0.009,0.084,-0.019,0,-0.037,0.08
PPP2R5C isoform 4 (UniProt Q13362),-0.05,0,0.015,-0.051,0.213,-0.034,0.025,-0.11,-0.077,0.055
PHKA1 (UniProt P46020),-0.117,-0.003,-0.001,-0.042,-0.044,0.069,0.009,0.024,0.051,-0.047
PI4K2B (UniProt Q8TCG2),0.009,0.039,-0.203,0.134,0.143,0.041,0.019,-0.026,-0.017,0.003
PPM1H (UniProt Q9ULR3),0.013,0.016,0.021,-0.043,0,0.157,0.021,0.093,-0.079,0.038
PRKCD (UniProt Q05655),-0.143,0.003,-0.011,-0.135,0.024,0.009,0.015,0.005,-0.069,0.007
PDCD4 (UniProt Q53EL6),-0.026,-0.003,-0.055,-0.051,-0.022,0.009,-0.002,0.011,-0.038,0.062
PDAP1 (UniProt Q13442),-0.004,0.03,0.043,-0.232 (active),-0.043,0.135,-0.026,-0.03,0.006,0.089
